Rows were chosen to be rich in hits. Some 2.4% of all compounds tested hit in one or more screens of this group.
APE1 inh: APE1 (human) endonuclease inhibition; recombinant APE1, TAMRA/BHQ-2 abasic DNA cleavage fluorescence; Potency, µM (doses to about 65.8 µM), without a hit: top-dose activity change, negative = inhibition, most hits filed as inhibitors; actives 0.35% (n = 350,000); AID 2517;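 further: potency means the concentration at half of the fitted maximal effect; plate controls were vehicle for no effect and reference inhibitor for full effect; nearly all actives have a fitted effect of over 55% in size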
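Enzyme (0.75 nM final) and test compound are incubated 15 min at room temperature before adding 50 nM quenched THF abasic-site duplex. Cleavage dequenches TAMRA, followed at 525/598 nm over three reads one minute apart.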
GLS inh: glutaminase GLS (human) inhibition; O94925; GLS enzymatic activity, qHTS titration; Potency, µM (doses to about 45.5 µM), for the others: at the top dose activity change, negative = inhibition, hits mostly inhibitors; actives 0.21% (n = 410,000); AID 624170; further: potency means the concentration at half of the fitted maximal effect; on the % scale 0 is the no-effect control and ±100 the full control effect
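hKGA in 45 mM KH2PO4 pH 8.2, 0.02% Tween-20 with pin-transferred compounds; 1 mM L-glutamine (stock) plus glutamate oxidase/HRP/Amplex Red coupling added. Fluorescence read initially and after 30 min at RT.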
Pol kappa inh-1: DNA polymerase kappa (human) inhibition. actives 0.53% (n = 400,000). purified Pol kappa, fluorescent DNA synthesis assay, 10 min. Q9UBT6. Potency, µM (doses to about 107 µM), for the others: at the top dose activity, negative = inhibition, actives largely listed as inhibitors; further: potency means the concentration at half of the fitted maximal effect; on the % scale 0 is the no-effect control and ±100 the full control effect
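Activity was followed as the change in fluorescence between reads at 0 and 10 min after starting the reaction with 50 nM substrate. Beforehand, 10 nM polymerase had been preincubated with compound for 15 min at room temperature.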
Pol eta inh-1: DNA polymerase eta (human) inhibition; Q9Y253; recombinant Pol eta, fluorescent DNA replication assay; Potency, µM (series often up to 114 µM), without a hit: at the top dose activity change, negative = inhibition, most hits filed as inhibitors; actives 1.2% (n = 390,000); AID 588591; further: potency means the concentration at half of the fitted maximal effect; on the % scale 0 is the no-effect control and ±100 the full control effect
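Fluorescent replication assay: 50 nM final substrate added after a 15 min room-temperature compound preincubation with 10 nM enzyme. Signal taken at 0 min and again at 10 min.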
Pol iota inh: inhibitors of human DNA polymerase iota; Q9UNA4; Pol iota fluorescent replication assay, 10 min; Potency, µM (top dose mostly 115 µM), for inactives: top-dose activity, negative = inhibition, usual class: inhibitors; actives 1% (n = 390,000); further: potency means the concentration at half of the fitted maximal effect
Target sequence (Q9UNA4 whole entry, looked up): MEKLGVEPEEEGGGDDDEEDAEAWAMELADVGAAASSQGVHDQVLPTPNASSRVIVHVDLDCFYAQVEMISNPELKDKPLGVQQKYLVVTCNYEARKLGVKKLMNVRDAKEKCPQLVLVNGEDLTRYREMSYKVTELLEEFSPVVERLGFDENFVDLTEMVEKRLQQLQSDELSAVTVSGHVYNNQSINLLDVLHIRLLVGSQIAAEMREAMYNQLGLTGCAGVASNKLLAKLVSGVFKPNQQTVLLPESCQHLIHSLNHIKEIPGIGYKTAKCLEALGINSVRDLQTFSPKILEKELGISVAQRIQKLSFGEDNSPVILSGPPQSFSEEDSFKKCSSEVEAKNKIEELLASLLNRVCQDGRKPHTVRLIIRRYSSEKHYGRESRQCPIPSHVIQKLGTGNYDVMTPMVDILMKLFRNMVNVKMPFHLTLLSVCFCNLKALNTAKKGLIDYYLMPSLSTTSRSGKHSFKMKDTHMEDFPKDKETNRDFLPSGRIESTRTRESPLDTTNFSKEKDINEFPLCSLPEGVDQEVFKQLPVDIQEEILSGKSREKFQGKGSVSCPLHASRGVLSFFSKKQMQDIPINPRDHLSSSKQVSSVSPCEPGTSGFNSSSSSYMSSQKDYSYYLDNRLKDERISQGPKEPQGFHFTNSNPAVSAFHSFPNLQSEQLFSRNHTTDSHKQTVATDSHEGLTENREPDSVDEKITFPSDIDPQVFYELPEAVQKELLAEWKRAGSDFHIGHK
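Pol iota at 10 nM preincubated 15 min with compounds at room temperature; reaction started with fluorescent substrate, 50 nM final. Fluorescence read kinetically at 0 and 10 min; buffer-only wells as negative control.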
POLB inh: blocks human DNA polymerase beta activity. Pol beta primer extension/strand displacement, fluorescence kinetic. Potency, µM (highest dose often 114 µM), without a hit: top-dose activity change, negative = inhibition, actives largely listed as inhibitors. actives 1.3% (n = 340,000); further: potency means the concentration at half of the fitted maximal effect; on the % scale 0 is the no-effect control and ±100 the full control effect
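Human Pol beta at 10 nM; strand-displacement substrate 50 nM final. Compound exposure 15 min at room temperature before start, reaction 10 min at room temperature.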
TbPGK inh: blocks T. brucei phosphoglycerate kinase | shares compounds with Pol kappa inh-1 | TbPGK coupled GAPDH assay, Kinase-Glo luminescence | Potency, µM (titrated, usually from 57.5 µM), without a hit: at the highest dose activity change, negative = inhibition, most hits filed as inhibitors | actives 79% (n = 500); further: potency means the concentration at half of the fitted maximal effect; on the % scale 0 is the no-effect control and ±100 the full control effect; nearly all actives have a fitted effect of over 65% in size
Pol iota confirm: Confirm cherry-picked inhibitors of human polymerase iota; AID 720496; Pol iota primer extension, TAMRA/BHQ fluorescence; Potency, µM, actives largely listed as inhibitors; actives 77% (n = 1,500); shares compounds with Pol kappa inh-1; further: potency means the concentration at half of the fitted maximal effect
GALK inh confirm: galactokinase (human) inhibition, confirmation | shares compounds with Pol eta inh-1 | Potency, µM (doses to about 115 µM), inactives show at the top dose activity, negative = inhibition, usual class: inhibitors | purified GALK, Kinase-Glo ATP depletion luminescence | actives 70% (n = 150)
GALK redox cs: redox cycling activity in phenol red-HRP assay; shares compounds with Pol eta inh-1; Phenol red-HRP H2O2 redox cycling, absorbance 600 nm; Potency, µM (top dose mostly 115 µM), for the others: at the top dose activity change, negative = H2O2 signal, actives largely listed as inhibitors; actives 40% (n = 150)
HEK293 viability: HEK-293 cytotoxicity, GALK inhibitor secondary; shares compounds with Pol eta inh-1; Potency, µM (titrated, usually from 46.1 µM), for inactives: at the top dose activity change, negative = cytotoxicity, most hits filed as inhibitors; HEK-293 viability, ATP luminescence (CellTiter-Glo), 24/48 h; actives 10% (n = 170); further: potency means the concentration at half of the fitted maximal effect; on the % scale 0 is the no-effect control and ±100 the full control effect
Pol kappa inh-2: Pol kappa (human) inhibition, cherry-pick confirmation. AID 720501. actives 76% (n = 920). shares compounds with Pol eta inh-1. purified Pol-kappa, fluorescent strand-displacement substrate. Potency, µM, hits mostly inhibitors; further: potency means the concentration at half of the fitted maximal effect
Pol eta inh-2: confirmation of human DNA polymerase eta inhibitors. shares compounds with Pol eta inh-1. Pol eta primer extension, TAMRA/BHQ fluorescence, 10 min. Potency, µM, most hits filed as inhibitors. actives 64% (n = 2,600). AID 720502; further: potency means the concentration at half of the fitted maximal effect
Active calls of the source: *; u = inconclusive; x = no result shown; ! = not confirmed by another sample; [ ] = another dose, or the depositor's remark. The call rests on the fitted dose curve; in most records, active means well fitted curve in the direction sought with a large enough effect; inconclusive means small, poorly fitted or top-dose-only effect, or another doubt; inactive means no such curve, though single readings can be large; an effect the other way counts as inactive or inconclusive.

SMILES | APE1 inh | GLS inh | Pol kappa inh-1 | Pol eta inh-1 | Pol iota inh | POLB inh | Pol iota confirm | Pol kappa inh-2 | Pol eta inh-2 | others
CC(=O)Nc1nnc(SCc2cc(=O)c3cc(C)ccc3[nH]2)s1 | x | -4% | -3%[60.1 µM] | 50µM* | 79µM* | 40µM* | 67* | 17* | u
O=C(COC(=O)c1ccccc1)Nc1ncc([N+](=O)[O-])s1 | 3.4µM* | 169% | 22µM* | 0.79µM* | 2.2µM* | x | 2.7* | 0.75* | 1.7* | TbPGK inh=3.3µM*
O=c1[nH]c2ccccc2nc1-c1ccc(Cl)cc1 | 0% | 5% | -1% | -6% | 62% | 1% | x | x | x
COc1ccccc1/C=N/NC(=O)C(=O)NCc1cccnc1 | 2% | 5% | 5% | -15% | 61% | 12% | x | x | x
O=C(COC(=O)c1ccc(OC(F)(F)F)cc1)Nc1ncccn1 | u | u | u | 18µM* | u | x | 60* | u | 76*
O=C1C2CC=C(Cl)CC2C(=O)N1CCCCCCN1C(=O)C2CC=C(Cl)CC2C1=O (stereo unspecified) | 32µM* | 0% | 79µM* | 20µM* | 18µM* | 20µM* | 60* | x | 30*
O=C1CC(=O)N(Cc2cccs2)C(=O)N1 | -5% | -6% | 1% | -7% | -4% | 8% | x | x | x
Cc1cc(C)n(Cc2ccc(C(=O)N/N=C/c3ccc(-c4ccc([N+](=O)[O-])cc4)o3)o2)n1 | 2.7µM* | 6% | 25µM* | 6.3µM* | 10µM* | 2µM* | 17* | x | 43*
CC(=O)Nc1ccc(C2CC(c3ccc(Cl)cc3)=NN2c2ccccc2)cc1 (stereo unspecified) | 10% | 4% | 7% | -6% | 20% | 3% | x | x | x
COc1cc(/C=C2/C(=N)N3C(=NC2=O)SN=C3S(C)(=O)=O)ccc1OS(=O)(=O)c1ccc(C)cc1 | -16% | 22% | -28% | 79µM* | u | u | u | x | 30*
CC1(C)CC(=O)C2=C(C1)NC(Nc1nc3ccccc3o1)=NC21CCCC1 | -6% | -3% | 0% | -11% | 6% | 2% | x | x | x | GALK inh confirm=u;GALK redox cs=-22%;HEK293 viability=1%
O=C(O)COc1ccc(/C=N/n2c(COc3ccccc3)nc3ccccc3c2=O)cc1 | -4% | 12% | -12% | -1% | 8% | 3%[57.1 µM] | x | x | x
Cc1ccc(S(=O)(=O)N2[C@@H](c3ccc(C(C)(C)C)cc3)C(C(=O)O)=CC[C@H]2c2ccc(Cl)cc2)cc1 | 15% | -9% | u | 79µM* | u | x | u | 67* | u
O=C(O)CC(CCc1ccccc1)OC1OC(CO)C(O)C(O)C1O (stereo unspecified) | 0.35µM* | u | 2µM* | 0.79µM* | 1.8µM* | 0.71µM* | 2.7* | x | 11* | TbPGK inh=u;GALK inh confirm=53µM*;GALK redox cs=-4%;HEK293 viability=9%
C=CCN1C(=O)/C(=C/c2ccc(OC(C)=O)c(OCC)c2[N+](=O)[O-])SC1=S | -1% | 9% | u | 20µM* | 28% | u | 75* | x | 67* | GALK inh confirm=u;GALK redox cs=42µM*;HEK293 viability=u
C(=C\c1ccco1)/C1=NN(c2ccccc2)C(c2ccco2)C1 (stereo unspecified) | -2% | -5% | -11% | -5% | -1% | u | x | x | x
CCOc1cc(/C=C2\C(=N)N3N=C(S(C)(=O)=O)SC3=NC2=O)ccc1OCCOc1cccc(OC)c1 | u | -2% | -21% | 28µM* | u | u | u | 75* | 85*
COc1cc(-c2cc(=O)c3c(O)c(OC)c(OC)c(O)c3o2)ccc1O | u | 2.8µM* | 25µM* | 7.1µM* | u | 7.1µM* | 7.5* | x | 27*
CC1CCCCC1NC(=O)CSc1nnnn1C (stereo unspecified) | 0% | 0% | 1% | -13% | 46% | x | x | x | x
CN(C)S(=O)(=O)c1cccc(NC(=S)N/N=C/c2ccc(O)c(O)c2O)c1 | u | 7.9µM* | u | u | u | -11% | 13* | x | 19*
N#Cc1c(SCC(=O)Nc2nncs2)sc2c(O)cc(=O)[nH]c12 | -92% | 0% | 8.9µM* | 7.1µM* | 2µM* | 4µM* | 19* | x | 19*
Cn1nc(C(F)(F)F)c2cc(C(=O)Nc3ccc(C(F)(F)F)cc3)sc21 | -2% | -3% | -7% | -28% | 166% | 15% | x | x | x
CC(C)=CCC1=C(OCC(=O)O)C(=O)c2ccccc2C1=O | 55% | u | -2% | 22µM* | u | u | 38* | x | 27* | GALK inh confirm=38µM*;GALK redox cs=12µM*;HEK293 viability=-28%
O=C(O)Cc1ccc(NC(=O)c2ccc3c(c2)C(=O)N(Cc2ccco2)C3=O)cc1 | -3% | 0% | u | 4µM* | 11µM* | -7% | 60* | x | 24*
C=CCNC(=O)c1cc2c(C(F)(F)F)nn(C)c2s1 | -1% | 0% | -13% | -6% | 19% | 17% | x | x | x
